Data as given in PubChem BioAssay (NCATS).
A number with no mark means an inactive call. Records with an inconclusive call do not appear. A call without a number means that no potency is given here. Calls of active or inactive are those of the source. Unless noted, the call rests on the fitted dose curve; in most records, active means well fitted curve in the direction sought with a large enough effect; inconclusive means small, poorly fitted or top-dose-only effect, or another doubt; inactive means no such curve, though single readings can be large; an effect the other way counts as inactive or inconclusive.

What was measured:
[1] = biological target: Cytochrome P450 2C9 (Homo sapiens) (UniProt P11712); test: qHTS Assay for Inhibitors and Substrates of Cytochrome P450 2C9 (AID 883); further: nearly all actives have a fitted effect of over 60% in size
Method in brief: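 A luminogenic readout tracked human CYP2C9 (10nM) converting deoxyluciferin (100uM, at KM) in 25mM KPO4 during 60 min at 37C with regenerated NADPH. Values normalized to 57uM sulphaphenazole as complete inhibition.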

[2] = biological target: Cytochrome P450 2D6 (Homo sapiens) (UniProt P10635); test: qHTS Assay for Inhibitors and Substrates of Cytochrome P450 2D6 (AID 891); further: nearly all actives have a fitted effect of over 60% in size; further: potency means the concentration at half of the fitted maximal effect
Method in brief: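 Human CYP2D6 (5 nM) with 30 uM Luciferin-ME EGE (at Km) in 100 mM KPO4, compound preincubated 10 min, then NADPH regeneration system for 60 min at room temperature. Luciferin read by luminescence; normalized to 1.43 uM quinidine.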

[3] = qHTS Assay for Identification of Small Molecule Antagonists for NFkB Signaling Pathway (AID 895; active means well fitted inhibition curve with a large enough effect in the signal ratio, with a control signal flat, not every such curve was filed as active; the % refers to the signal ratio)
Method in brief: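 NFkB-bla ME-180 cervical carcinoma cells with beta-lactamase reporter under NFkB response element; compounds added, then TNF alpha at 10 pM final (EC50), 5 h at 37 C. LiveBLAzer substrate 2 h, room temperature; emission 460/530 nm at 405 nm excitation.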

[4] = biological target: Muscarinic acetylcholine receptor M1 (Rattus norvegicus) (UniProt P08482); test: qHTS Assay for Antagonists of Acetylcholine Muscarinic M1 Receptor: Kinetic Measurement of Intracellular Calcium Response (AID 943); further: nearly all actives have a fitted effect of over 75% in size; further: potency means the concentration at half of the fitted maximal effect
Method in brief: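 CHO cells expressing rat M1 receptor, Fluo-4 loaded, preincubated 10 min with compound, then stimulated with EC80 carbachol (100 nM final). Kinetic calcium fluorescence over 4 min; response taken as peak over basal signal.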

[5] = biological target: Muscarinic acetylcholine receptor M1 (Rattus norvegicus) (UniProt P08482); test: qHTS Assay for Antagonists of Acetylcholine Muscarinic M1 Receptor: Measurement of IP-One Response (AID 944); further: nearly all actives have a fitted effect of over 75% in size; further: potency means the concentration at half of the fitted maximal effect
Method in brief: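 CHO cells stably expressing rat M1, pretreated 10 min with compound, then stimulated 30 min with carbachol at EC80 (200 nM) in LiCl-containing buffer pH 7.4; IP1 accumulation read by HTRF competition (665/620 nm).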

[6] = Confirmation and Secondary Assay for Modulators of Hemoglobin Beta Chain Splicing at IVS2 654 locus (AID 910);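 further: per-well total GFP intensity by laser scanning cytometry after 2-day treatment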
Method in brief: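 HeLa cells stably carrying EGFP interrupted by mutant beta-globin IVS2-654 intron (CMV-driven) were treated with compound for 2 days at 37C; corrected splicing was scored as total peak GFP intensity per well (488 nm excitation, 500-520 nm emission).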

[7] = Confirmation and Secondary Assay for Modulators of Hemoglobin Beta Chain Splicing at IVS2 705 locus (AID 930);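 further: HeLa cells stably expressing the EGFP-705 splicing reporter; GFP fluorescence per well restored by corrected splicing of the IVS2-705 intron in EGFP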
Method in brief: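 Stable HeLa line with EGFP disrupted by mutant beta-globin intron 2 (705). Overnight attachment, then 2 days of compound at 37C, 5% CO2. Signal: peak GFP intensity summed over objects 5-250 µm.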

[8] = S16 Schwann cell PMP22 intronic element beta-lactamase assay (AID 624044; calls by dose curve; further: nearly all actives have a fitted effect of over 15% in size)
Method in brief: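 Rat S16 Schwann cells with beta-Lac driven by a PMP22 intronic element, compound-treated 24 h at 37 °C. LiveBLAzer FRET B/G read: 460 nm normalized to potassium clavulanate vs DMSO; 535 nm FRET as viability; concentration-effect curves classified.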

CP297 = test: qHTS profiling for inhibitors of Plasmodium falciparum proliferation (AID 504749); further: nearly all actives have a fitted effect of over 60% in size; details: P. falciparum in erythrocytes, SYBR Green DNA, 72 h; series mostly up to 12.8 µM
Method in brief: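 Parasite proliferation within erythrocytes, 72 h exposure. Endpoint: SYBR Green I fluorescence after overnight lysis at room temperature. Controls: 0.29 uM artemisinin, DMSO.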

[9] = biological target: Guanine nucleotide-binding protein G(i) subunit alpha-1 (Homo sapiens) (UniProt P63096); test: qHTS Assay for Inhibitors of RGS12 GoLoco Motif Activity (Green Fluorophore) (AID 879);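 further: negative values mean loss of peptide binding seen as reduced polarization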
Method in brief: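 Fluorescence polarization assay: 50 nM Gαi1 with 10 nM FITC-labeled RGS12 GoLoco peptide in 10 mM Tris pH 7.5, 150 mM NaCl, 0.1 mM GDP, 0.05% NP40, 10 min at room temperature with compound.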

[10] = biological target: Cytochrome P450 2C19 (Homo sapiens) (UniProt P33261); test: qHTS Assay for Inhibitors and Substrates of Cytochrome P450 2C19 (AID 899); further: potency means the concentration at half of the fitted maximal effect; nearly all actives have a fitted effect of over 60% in size
Method in brief: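 NADPH-dependent conversion of Luciferin-H EGE (10uM, at KM) by 5nM enzyme in 50mM KPO4, 60 min at 37C following 10 min compound preincubation. Stopped with luciferin detection buffer; luminescence read after 20 min.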

[11] = biological target: Pyruvate kinase (Leishmania mexicana) (UniProt Q27686); test: qHTS Validation Assay for Activators of Leishmania Mexicana Pyruvate Kinase (AID 959); details: purified L. mexicana pyruvate kinase, enzyme activity
Method in brief: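 Mutant LmPYK (E451W), 0.2 nM, plus 0.5 mM PEP and 0.1 mM ADP in 50 mM imidazole pH 7.2 containing 0.01% Tween 20 and 0.05% BSA. Incubated 1 h at room temperature; luminescence via PKLight, normalized to DMSO.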

[12] = biological target: Cytochrome P450 3A4 (Homo sapiens) (UniProt P08684); test: qHTS Assay for Inhibitors and Substrates of Cytochrome P450 3A4 (AID 884); further: nearly all actives have a fitted effect of over 50% in size
Method in brief: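 20 nM human CYP3A4 with 25 uM Luciferin-PPXE (at KM) in 200 mM KPO4, preincubated 10 min with compound; NADPH regeneration started a 60 min RT reaction. Luciferin detected by luminescence, normalized to 57 uM ketoconazole as full inhibition.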

Muscarinic acetylcholine receptor M1 (Rattus norvegicus), sequence (P08482 whole entry, looked up): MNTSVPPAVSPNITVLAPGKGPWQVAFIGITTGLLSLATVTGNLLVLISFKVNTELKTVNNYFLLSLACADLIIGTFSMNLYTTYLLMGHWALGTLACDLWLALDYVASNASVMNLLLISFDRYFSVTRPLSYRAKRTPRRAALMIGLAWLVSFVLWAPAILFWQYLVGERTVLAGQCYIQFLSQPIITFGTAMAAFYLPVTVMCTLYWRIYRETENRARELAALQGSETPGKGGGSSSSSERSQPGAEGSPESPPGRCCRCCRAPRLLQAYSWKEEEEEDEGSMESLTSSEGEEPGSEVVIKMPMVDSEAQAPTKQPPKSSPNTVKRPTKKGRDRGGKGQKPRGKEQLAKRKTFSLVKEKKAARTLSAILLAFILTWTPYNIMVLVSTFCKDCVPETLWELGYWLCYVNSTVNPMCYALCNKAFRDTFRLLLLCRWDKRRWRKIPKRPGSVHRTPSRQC
Cytochrome P450 2D6 (Homo sapiens), sequence (P10635 whole entry, looked up): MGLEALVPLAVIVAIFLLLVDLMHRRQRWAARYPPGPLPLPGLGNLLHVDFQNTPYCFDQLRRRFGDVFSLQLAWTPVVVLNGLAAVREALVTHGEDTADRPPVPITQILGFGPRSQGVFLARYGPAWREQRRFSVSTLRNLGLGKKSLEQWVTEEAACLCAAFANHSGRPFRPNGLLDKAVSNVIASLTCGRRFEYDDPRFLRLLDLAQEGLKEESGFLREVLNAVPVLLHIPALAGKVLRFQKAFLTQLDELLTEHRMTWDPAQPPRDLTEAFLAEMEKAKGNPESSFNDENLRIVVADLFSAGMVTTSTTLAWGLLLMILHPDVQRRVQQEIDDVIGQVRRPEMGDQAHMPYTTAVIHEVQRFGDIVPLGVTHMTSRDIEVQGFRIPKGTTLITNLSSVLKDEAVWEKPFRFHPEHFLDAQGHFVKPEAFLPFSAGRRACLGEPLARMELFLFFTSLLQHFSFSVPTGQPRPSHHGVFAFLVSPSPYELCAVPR
Cytochrome P450 2C9 (Homo sapiens), sequence (P11712 whole entry, looked up): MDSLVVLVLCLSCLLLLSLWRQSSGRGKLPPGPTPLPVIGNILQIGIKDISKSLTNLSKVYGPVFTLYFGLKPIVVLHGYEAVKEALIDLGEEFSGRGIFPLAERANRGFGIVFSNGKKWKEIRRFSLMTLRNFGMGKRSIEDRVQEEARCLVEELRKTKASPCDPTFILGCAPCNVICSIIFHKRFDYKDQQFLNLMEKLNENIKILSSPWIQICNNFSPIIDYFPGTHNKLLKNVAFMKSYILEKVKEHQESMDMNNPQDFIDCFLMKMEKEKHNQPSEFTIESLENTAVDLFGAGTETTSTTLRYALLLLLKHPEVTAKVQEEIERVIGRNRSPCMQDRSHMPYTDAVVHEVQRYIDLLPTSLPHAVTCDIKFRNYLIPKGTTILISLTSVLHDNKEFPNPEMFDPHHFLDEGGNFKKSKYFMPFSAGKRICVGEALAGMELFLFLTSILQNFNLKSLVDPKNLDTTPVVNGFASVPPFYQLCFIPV
Guanine nucleotide-binding protein G(i) subunit alpha-1 (Homo sapiens), sequence (P63096 whole entry, looked up): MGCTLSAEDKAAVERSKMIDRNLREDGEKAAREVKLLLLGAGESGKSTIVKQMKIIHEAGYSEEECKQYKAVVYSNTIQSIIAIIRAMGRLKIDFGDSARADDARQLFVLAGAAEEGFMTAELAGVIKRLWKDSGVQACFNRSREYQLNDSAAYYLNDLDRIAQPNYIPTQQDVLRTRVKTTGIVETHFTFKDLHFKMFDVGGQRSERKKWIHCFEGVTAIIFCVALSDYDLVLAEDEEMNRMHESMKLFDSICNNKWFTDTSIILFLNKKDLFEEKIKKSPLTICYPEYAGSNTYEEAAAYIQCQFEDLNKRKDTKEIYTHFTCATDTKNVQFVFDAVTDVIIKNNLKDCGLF
Cytochrome P450 3A4 (Homo sapiens), sequence (P08684 whole entry, looked up): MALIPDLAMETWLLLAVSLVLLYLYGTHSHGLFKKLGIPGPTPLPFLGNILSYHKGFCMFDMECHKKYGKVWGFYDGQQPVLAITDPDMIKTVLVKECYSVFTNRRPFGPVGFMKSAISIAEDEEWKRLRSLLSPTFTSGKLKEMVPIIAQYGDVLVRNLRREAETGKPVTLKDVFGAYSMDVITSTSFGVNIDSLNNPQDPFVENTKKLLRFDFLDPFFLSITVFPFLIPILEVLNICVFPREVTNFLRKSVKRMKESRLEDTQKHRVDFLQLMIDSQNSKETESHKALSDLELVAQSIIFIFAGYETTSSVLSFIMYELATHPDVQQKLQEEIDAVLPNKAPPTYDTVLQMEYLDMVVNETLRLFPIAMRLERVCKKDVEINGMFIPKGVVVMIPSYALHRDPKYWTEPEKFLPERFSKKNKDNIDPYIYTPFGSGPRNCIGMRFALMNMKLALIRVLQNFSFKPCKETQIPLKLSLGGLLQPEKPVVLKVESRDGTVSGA
Cytochrome P450 2C19 (Homo sapiens), sequence (P33261 whole entry, looked up): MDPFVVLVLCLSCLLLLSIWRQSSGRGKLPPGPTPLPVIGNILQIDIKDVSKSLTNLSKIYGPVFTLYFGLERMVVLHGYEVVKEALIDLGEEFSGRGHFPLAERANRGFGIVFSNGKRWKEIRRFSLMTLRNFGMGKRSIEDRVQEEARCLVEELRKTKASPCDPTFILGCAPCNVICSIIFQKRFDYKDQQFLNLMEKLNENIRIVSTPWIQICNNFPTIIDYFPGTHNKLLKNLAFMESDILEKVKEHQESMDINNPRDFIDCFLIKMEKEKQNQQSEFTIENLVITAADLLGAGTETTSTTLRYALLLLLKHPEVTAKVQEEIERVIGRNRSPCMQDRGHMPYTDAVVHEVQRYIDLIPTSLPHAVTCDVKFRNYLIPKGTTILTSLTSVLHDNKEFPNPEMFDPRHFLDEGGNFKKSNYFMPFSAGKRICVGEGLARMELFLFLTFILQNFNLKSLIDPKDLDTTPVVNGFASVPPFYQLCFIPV
Pyruvate kinase (Leishmania mexicana), sequence (Q27686 2-499 E452W): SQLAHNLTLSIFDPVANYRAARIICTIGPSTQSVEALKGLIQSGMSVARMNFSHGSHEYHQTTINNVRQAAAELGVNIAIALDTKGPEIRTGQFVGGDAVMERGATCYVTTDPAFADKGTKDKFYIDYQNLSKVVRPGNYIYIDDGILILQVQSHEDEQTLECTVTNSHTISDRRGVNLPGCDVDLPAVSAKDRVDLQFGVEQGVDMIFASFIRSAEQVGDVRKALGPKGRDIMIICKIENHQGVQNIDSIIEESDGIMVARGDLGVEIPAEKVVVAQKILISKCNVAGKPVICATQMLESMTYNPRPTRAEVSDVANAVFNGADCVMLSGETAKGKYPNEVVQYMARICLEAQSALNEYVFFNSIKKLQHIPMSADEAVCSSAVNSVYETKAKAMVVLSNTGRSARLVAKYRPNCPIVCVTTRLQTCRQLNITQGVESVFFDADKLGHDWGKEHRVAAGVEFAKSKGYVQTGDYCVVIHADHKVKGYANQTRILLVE

CN1C(=O)CC[C@@H]1c1cccnc1
Potency [1]: inactive
Potency [2]: inactive
Potency [3]: inactive
Potency [4]: inactive
Potency [5]: inactive

C[C@@]12CC[C@@H]3c4ccc(O)cc4CC[C@H]3[C@H]1CC[C@H]2O
Potency [1]: inactive
Potency [2]: inactive

Cc1cccc(CNc2ncnc3ccc(-c4cccc(NS(C)(=O)=O)c4)cc23)c1
Potency [6]: inactive
outcome [7]: inactive

CC[C@]1(C)CC(=O)NC1=O
Potency [3]: inactive
outcome [8]: inactive
Potency (CP297): inactive

CN1[C@@H]2CC[C@H]1CC(OC(=O)[C@@H](O)c1ccccc1)C2 (stereo partly drawn)
Potency [3]: inactive
outcome [8]: inactive
Potency (CP297): inactive

C[C@@H](COc1ccccc1)N(CCCl)Cc1ccccc1
Potency [9]: inactive
Potency [2]: 0.158 µM (active)
Potency [10]: 2 µM (active)

CC(=O)OCC1=C(C(=O)O)N2C(=O)[C@@H](NC(=O)CSc3ccncc3)[C@@H]2SC1
Potency [9]: inactive
Potency [3]: inactive
Potency [4]: inactive
Potency [5]: inactive
Potency [11]: 15.8 µM (active)
outcome [8]: inactive
Potency (CP297): inactive

CC(C)NC[C@H](O)c1cc(O)cc(O)c1
Potency (CP297): inactive

C[C@@H](C[N+](C)(C)C)OC(N)=O
Potency [9]: inactive
Potency [1]: inactive
Potency [3]: inactive
Potency [4]: inactive
Potency [5]: inactive

C[C@@]12CCC(=O)C=C1CC[C@H]1[C@H]3CC[C@](O)(C(=O)CO)[C@]3(C)CC(=O)[C@@H]12
Potency [1]: inactive
Potency [2]: inactive

C[C@@H]1COc2c(N3CCN(C)CC3)c(F)cc3c(=O)c(C(=O)O)cn1c23
Potency [5]: inactive
Potency (CP297): inactive

CCCN[C@@H](C)C(=O)Nc1c(C)csc1C(=O)OC
outcome [8]: inactive
Potency (CP297): inactive

C[C@@H](C(=O)O)c1ccc(C(=O)c2cccs2)cc1
outcome [8]: inactive
Potency (CP297): inactive

CN(C)CC[C@@H](c1ccccc1)c1ccccn1
Potency [12]: inactive
Potency [3]: inactive
Potency [4]: 11.2 µM (active)
Potency [5]: 10 µM (active)
